Bioassay records: PubChem, several laboratories
Hits are enriched below; roughly 3.6% of the tested compounds scored in any of these assays.
Mtb FBA inh – Mtb FBA enzyme inhibitors, primary screen, biochemical, fluorescence, strain H37Rv. 360,000 tested, 2.3% active. inhibition, % at 1 µM. purified M. tuberculosis FBA, fluorescence read-out; in the data active = inhibition above about 27%;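 note: 0% = vehicle and 100% = reference inhibitor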
VHR inh abs – VHR1 phosphatase inhibitors, primary screen, biochemical, absorbance, uHTS; Dual specificity protein phosphatase 3 (Homo sapiens), P51452; recombinant VHR phosphatase, pNPP absorbance; inhibition, % at 13.3 µM; 290,000 tested, 0.52% active; AID 1654, 2009; in the data active = inhibition above about 50%
Target sequence (P51452 whole entry, looked up): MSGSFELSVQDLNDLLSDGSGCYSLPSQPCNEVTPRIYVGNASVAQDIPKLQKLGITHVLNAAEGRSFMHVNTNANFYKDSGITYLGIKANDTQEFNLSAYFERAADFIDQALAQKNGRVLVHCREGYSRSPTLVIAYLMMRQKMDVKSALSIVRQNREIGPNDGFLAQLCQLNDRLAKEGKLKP
GDH-TPI inh – GDH-TPI coupling enzyme inhibitors, primary screen, artefact control for M. tuberculosis FBA inhibitor project, biochemical, absorbance, full deck; GDH-TPI coupled enzyme counterscreen, NADH absorbance; inhibition, % at 4.8 µM; 360,000 tested, 1.2% active; AID 588335, 2011; in the data active = inhibition above about 30%;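 note: 0% = DMSO wells and 100% = wells lacking the enzyme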
Mtb hypoxia rep – PubChem AID 1159583 | M. tuberculosis hypoxia-regulated fluorescent reporter, fluorescence | fluorescence inhibition, % (no concentration beside the values) | 300,000 tested, 0.1% active; in the data active = fluorescence inhibition mostly above about 23%, no sharp cut-off; inactive = mostly below about 17%
Mtb bLac sens – beta-lactam sensitization of Mtb H37Rv, H37Rv; M. tuberculosis H37Rv growth with meropenem, percent inhibition; inhibition, % at 25 µM; 330,000 tested, 0.27% active; AID 434955, 2010; call rule not given here;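 note: growth measured after seven days incubation then overnight dye step; 0% = bacteria only wells and 100% = bacteria with antibiotic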
The depositor's hits bear a star; · = no result given; + = active, no number.

SMILES	Mtb FBA inh	VHR inh abs	GDH-TPI inh	Mtb hypoxia rep	Mtb bLac sens
Cc1ccc(OCC(=O)NN=Cc2ccc(O)cc2)c([N+](=O)[O-])c1	·	·	·	-1	·
Cc1ccc(-c2c(C#N)c(N)n3c(nc4ccccc43)c2C#N)cc1	119*	3	12	·	-4
Cc1ccc(CNc2oc(-c3cccs3)nc2C#N)cc1	+	6	7	21	5
COc1ccc(/C=N/N=C2/NC(=O)CC(C(=O)O)S2)cc1 (configuration not stated)	-3	-7	55*	·	0
O=C(Nc1ccc([N+](=O)[O-])cc1)C1C(c2ccccc2)=C1c1ccccc1	3	18	33*	-3	-3
COc1ccc(-c2oc(=O)c3cc(OC)c(OC)cc3c2C#CC2(O)CCCCC2)cc1	1	·	6	-10	4
Clc1ccc2c(SCC3CO3)c3ccccc3nc2c1 (configuration not stated)	122*	·	15	·	·
CCC(C(=O)Nc1ccc2c(c1)OCCO2)n1nnc2ccccc2c1=O (configuration not stated)	-2	4	-1	1	2
CCCCCC(=O)Nc1nc(C)c(-c2csc(Nc3cc(OC)ccc3OC)n2)s1	0	51*	14	15	98
O=C(NCc1ccc(F)cc1)C1CC(=O)N(C2CCCCCCC2)C1 (configuration not stated)	2	56*	3	17	-3
COc1ccc(C(=O)/C(C#N)=N/Nc2ccc([N+](=O)[O-])cc2)cc1	-1	71*	-3	·	21
Cc1ccc(C(O)=C2C(=O)C(=O)N(CC(C)O)C2c2ccc(N(C)C)cc2)cc1 (configuration not stated)	·	·	·	2	·
O=C(CC12CC3CC(CC(C3)C1)C2)NCC(=O)OCc1cc(=O)oc2ccc3ccccc3c12	36*	34	9	-4	73
C/C(C=NNC(=O)c1sc(N)nc1C)=C\c1ccccc1	·	·	·	-3	·
O=C(O)c1ccc(NN=C/C=C/c2ccccc2)cc1	·	·	·	3	·
CC(C)C(OC(=O)/C=C/c1ccc2c(c1)OCO2)C(=O)NC(N)=O (configuration not stated)	14	-18	41*	7	1
O=C(c1ccncc1)c1ccc(N2CCN(C3CC(=O)N(Cc4cccs4)C3=O)CC2)cc1 (configuration not stated)	-4	15	38*	5	3
COc1ccccc1-c1cc2nc(C)cc(C)n2n1	9	10	10	9	2
COc1cc(CCN2C(=O)NC(CCc3ccccc3)C(C(C)=O)=C2C)cc(OC)c1OC (configuration not stated)	·	·	·	-1	·
CC(NC(=O)c1nc[nH]c1C(=O)NC(C)c1ccccc1)C(=O)OC(C)(C)C (configuration not stated)	·	·	·	18	·
Cc1nc2c(C)cccc2cc1C(=O)NN=Cc1ccc(O)cc1	·	·	·	14	·
CN(C)c1ccc(C=C2C(=O)OC(C)(C(C)(C)C)OC2=O)cc1 (configuration not stated)	1	18	21	-5	-4
COC(=O)Cn1c(=O)c2c(n(Cc3ccccc3)c1=O)N/C(=C/c1ccc(OC)cc1)C2=O	-1	-4	41*	8	-3
CCN1CC(=NS(=O)(=O)N=C2CN(CC)C(=O)N2CC)N(CC)C1=O	·	·	·	6	·
Cc1c(C=N)c(O)n(C)c(=O)c1C#N	0	18	32*	-10	-3
SMILES	Mtb FBA inh	VHR inh abs	GDH-TPI inh	Mtb hypoxia rep	Mtb bLac sens
Cc1c(OCC(=O)N2CCC(C(=O)O)CC2)ccc2c1oc(=O)c1ccccc12	142*	4	11	·	-6
Cn1c2ccccc2c(=O)c2ccc(F)cc21	191*	36	2	0	-1
COc1ccc2c(c1)OCC1C2N2C(=O)CNC(=O)[C@@]2(C)C1c1ccccc1 (some centres not stated)	·	·	·	19	·
CC(C)OCCCNC(=O)c1c(N)n(/N=C/c2cccs2)c2nc3ccccc3nc12	9	17	20	·	9
CC(C)(C)OC(=O)NN=C/C=C/c1ccc2c(c1)OCO2	·	·	·	16	·
CN(C)c1ccc(-c2nnc(-c3ccccc3F)o2)cc1	22	1	33*	1	-2
COC(=O)C1=C(c2ccc(-c3ccccc3)c(F)c2)CC2CCC1N2C(=O)NCc1ccco1 (configuration not stated)	·	·	·	-1	·
